Drawing on PubChem BioAssay (NCI), this text covers growth for 40 compounds.

Compounds without any hit were thinned out: in the full panel of roughly 83,000, 20% have a hit.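 Method: cells in 96-well plates; compound added at one concentration; 48 h incubation; percent growth measured; values under 10 scored active.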 A number with no mark means an inactive call. Calls of active or inactive are those of the source.

For the experiment, the system named is A549/ATCC NSCLC. As to the kind of experiment: NCI-60 one-dose screen, 48 h (100 = growth as untreated, 0 = no growth, -100 = all killed). The settings on record: 10 µM unless noted. On the procedure:
Growth inhibition of the A549/ATCC human Non-Small Cell Lung tumor cell line is measured as a screen for anti-cancer activity. Cells are grown in 96 well plates and exposed to the test compound for 48 hours. Compounds are tested at a single concentration, which is 10^-5 M for most compounds. The reported endpoint is percent growth (GI% or GIPRCNT), where numbers from 0 - 100% represent growth inhibition, and numbers from -100% - 0 represent cell death. For example, a value of 40 represents 60% growth inhibition. A value of 0 means no net growth occurred over the course of the experiment. A value of -40 indicates 40% of cells at the beginning of the experiment died by the end of the experiment. A value of -100 means all cells are dead at the end of the experiment.
NCI-60 Human Tumor Cell Lines Screen was performed using the standard one-dose NCI protocol, which is described in more detail at https://dtp.cancer.gov/discovery_development/nci-60/default.htm.
Compounds with GIPRCNT values below 10 were considered active. Activity score was based on GIPRCNT using the following formula: […]
Score is 0 for GIPRCNT values of 100 or above, 50 for GIPRCNT values of 0, and 100 for GIPRCNT values of -100.
Take `CN(C)Cc1c(-c2ccccc2)[nH]c2ccccc12`: the growth is 80.3%.

In the case of `Cc1ccc(C2CC(c3cccc(Nc4ccncc4)c3)=NN2c2ccccc2)cc1` (stereo not given), the growth was -60.2% (active).

On to `CN1C2CCC1CN(c1cnc(C(=O)Nc3cc(F)cc4cccnc34)cn1)C2`, for which the growth is 87.5%.

Regarding `CC1=NNC(=O)C1CCC(=O)N/N=C(\C)c1ccc2ccccc2c1` (stereo not given), the growth is 95.3%.

As to `CCc1c(Nc2ccc(C)cc2)nc(N)[nH]c1=O`, the growth was 99.5%.

For the compound `CN1CCN(c2ccc3nc(-c4cc(C(C)(C)C)c(O)c(C(C)(C)C)c4)[nH]c3c2)CC1`, the growth is 53.4%.

Turning to `COc1ccc(-c2nc(SC(C)C)nc(NNC(N)=O)c2C#N)cc1`, the growth was 88.6%.

In the case of `O=C(CN1CCOCC1)Nc1ccc2ncnc(Nc3ccc(OCc4cccc(F)c4)c(Cl)c3)c2c1`, the growth was 49.9%.

`O=C(Nc1sc2c(c1C(=O)O)CCCC2)c1cccc(C(F)(F)F)c1`: the growth is 85.3%.

Consider `N#Cc1cc(-c2nc3ccccc3s2)c(=O)n(NS(=O)(=O)c2ccc(Cl)cc2)c1N`, for which the growth is 117%.

With `O=C1c2cccnc2C(=O)c2nc3cc(N4CCN(C5CC5)CC4)ccc3nc21`, the growth was -53.3% (active).

As to `N#C/C(=C\c1ccc(Br)cc1)n1nnc2cccc(F)c21`, the growth was 20.9%.

In the case of `CC(=O)[C@@H]1CC[C@]2(C(=O)n3ccnc3)CC[C@]3(C)[C@H](CC[C@@H]4[C@@]5(C)Cc6c([nH]c7ccccc67)C(C)(C)[C@@H]5CC[C@]43C)[C@@H]12`, the growth was 68.2%.

`COc1ccc(C2CC(c3cccc(Nc4ccncc4)c3)=NN2c2ccccc2)cc1` (stereo not given): the growth was 39.9%.

As for `CC[N+](CC)(CCCC(C)[N+]1(Cc2ccccc2)C(C)=CC=C1C)Cc1ccccc1` (stereo not given), the growth is 100%.

Consider `CN1C(=O)N(C)C2NC(N/N=C/c3ccccc3)=NC21` (stereo not given), for which the growth is 100%.

As for `CCOC(=O)C1=C(C)NC(C)=C(C(=O)OCC)C1c1cc(Br)c(O)c(OC)c1`, the growth is 33.2%.

As to `CC(O)(CO)c1ccccc1` (stereo not given), the growth is 99.2%.

As to `CC(=O)Nc1ccc(S(=O)(=O)NC2CCCCC2)cc1`, the growth was 93.3%.

On to `COc1ccc(C(=O)c2cc3c(N)c(C(=O)Nc4cccc(Cl)c4C)sc3nc2C)cc1`, for which the growth was 13.2%.

For `C[C@]12C[C@H]1CC[C@]1(C)[C@@H]2CC[C@@]23C[C@H](CC[C@H]21)[C@@](O)(CO)C3`, the growth was 99.6%.

`CC(c1ccccc1)n1ccnc1CO` (stereo not given): the growth is 109%.

As for `O=C(CN1CCOCC1)Nc1ccc2ncnc(Nc3ccc(Oc4cccc(F)c4)c(Cl)c3)c2c1`, the growth was 66.3%.

In the case of `COc1ccc(Cn2nc3c(c2-c2cc(OC)c(OC)c(OC)c2)-c2oncc2CC3)cc1`, the growth is 95.2%.

Take `Nc1c(Cl)cc([N+](=O)[O-])cc1Br`: the growth was 99.6%.

`COc1ccc(Cl)cc1NC(=O)c1c(NC(=O)C(F)(F)C(F)(F)F)sc2c1CCCCC2`: the growth is 7.89% (active).

For the compound `COc1ccc(C2=NN(C(C)=O)C(c3cn(Cc4ccc(Cl)cc4)c4ccccc34)C2)cc1` (stereo not given), the growth is 64.6%.

Consider `COc1ccc(Nc2nc(N)nc3c2CCc2occc2-3)cc1`, for which the growth was 103%.

As for `CCCC1C(C(=O)OCC)=C(N)Oc2cc(O)ccc21` (stereo not given), the growth is 101%.

On to `CN1CCN(c2ccc(NC3=C(Cl)C(=O)c4ncccc4C3=O)cc2C#N)CC1`, for which the growth was 110%.

Regarding `COc1cc(NCCCN(CC(C)C)C2CCCC2)c2ncccc2c1`, the growth was 79%.

For `Cc1cccc(Oc2ccc(Nc3ncnc4ccc(NC(=O)CNCCO)cc34)cc2Cl)c1`, the growth is 52.8%.

In the case of `O=S(=O)(c1ccccc1)N1CCCc2ccccc21`, the growth is 91.4%.

Consider `COc1cc(C2CC(c3cccc(Nc4ccncc4)c3)=NN2c2ccc(Cl)cc2)cc(OC)c1OC` (stereo not given), for which the growth was 26.1%.

Regarding `CCCCCCCC(=O)Nc1nc2[nH]c(CN3CCN(Cc4cccc(I)c4)CC3)c(CN3CCN(Cc4cccc(I)c4)CC3)c2c(=O)[nH]1`, the growth was -81.6% (active).

For the compound `CCN1C(=O)N(CC)C2NC(SC)=NC21` (stereo not given), the growth was 103%.

Regarding `CCCCCCCCCCCCC1CCC/C=C\CCC(=O)O1` (stereo not given), the growth is 55%.

As for `O=C(O)C(/C=C/c1ccco1)=N\Nc1nc(-c2ccc(Cl)cc2)cs1`, the growth was 51.4%.

As to `CC(Oc1ccc(C(=O)NS(=O)(=O)C(C)(C)C)cc1C(F)(F)F)c1ccc(Oc2ccccc2)cn1` (stereo not given), the growth is 94.5%.

For the compound `COc1ccc(C2=C(c3ccccc3)c3ccc(OC(C)=O)cc3OC2(C)C)cc1`, the growth was 87.7%.
